# Compound activity (PubChem)
# Most compounds without a hit are left out; they make up all but 12% or so of the library.
# CHX counter = affects cycloheximide protein synthesis inhibition readout, counter-screen | max response, % | AID 2314 | actives 12% (n = 300,000) | cell reporter, cycloheximide protein synthesis inhibition counterscreen; in the data active means max response mostly above about 13%, no sharp cut-off; inactive means mostly below about 14%; further: read at 38.3 µM for the half of the compounds with a filed dose; 0% is about no effect
# Shiga toxin inh = blocks Shiga toxin action in Vero cells; inhibition, % at 38.7 µM; Vero cells, Shiga toxin protein synthesis inhibition reporter; actives 9.2% (n = 290,000); in the data active means inhibition mostly above about 28%, no sharp cut-off; inactive means mostly below about 43%; further: 0% is about no effect
# SARS PLP yeast = inhibitors of SARS-CoV papain-like protease in yeast; S. cerevisiae expressing SARS-CoV PLpro, growth rescue; Potency, µM (series often up to 32.9 µM), for inactives: at the top dose activity, positive = growth rescue, usual class: activators; actives 0.19% (n = 330,000); further: potency means the concentration at half of the fitted maximal effect; 0% is about no effect; nearly all actives have a fitted effect of over 55% in size
# NS1 inh = inhibitors of influenza NS1 protein function; Potency, µM (highest dose often 46.1 µM), inactives show top-dose activity, positive = more growth; actives 0.4% (n = 270,000); AID 2326; further: potency means the concentration at half of the fitted maximal effect; actives are rising curves; nearly all actives have a fitted effect of over 50% in size
#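 OD600 was taken as the measure of yeast growth restored by compound in an NS1-expressing S. cerevisiae strain. Cells had been washed out of glucose medium and diluted 1:100 into galactose -URA medium, pH 6.0.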
# * marks the source's active call; other numbers are inactive results; u = inconclusive; x = no result given. Unless noted, the call rests on the fitted dose curve.
SMILES,CHX counter,Shiga toxin inh,SARS PLP yeast,NS1 inh
Cc1c(C)c2c(c(C)c1OC(=O)c1cccnc1)CC[C@@](C)(CCC[C@H](C)CCC[C@H](C)CCCC(C)C)O2,-4,-12,x,x
CCOc1ccc(NC(=O)Nc2cccn(Cc3ccccc3)c2=O)cc1,31*,33,-2%,-13%
Cc1ccc(N(C)C(=O)CN(C)S(=O)(=O)c2ccc3c(c2)n(C)c(=O)c(=O)n3C)cc1,7,21,0%,0%
Oc1ccc2ccccc2c1CNc1ccc(Br)cn1,46*,66*,-12%,-33%
COCCn1c(=NC(=O)c2cccs2)sc2cc(NC(C)=O)ccc21,-4,-6,-10%,11%
O=C1c2ccccc2C(=O)c2c(NC3CCCCC3)ccc(Nc3ccc(S(=O)(=O)O)cc3)c21,x,x,x,-8%
O=C(Nc1ccncc1)c1ccc2ccccc2c1,43*,58*,-5%,-41%
COc1ccc(N=NC2=C(O)CC(C)(C)CC2=O)c(OC)c1,19,53*,0%,-2%
O=C(OCC(=O)c1ccc[nH]1)c1ccc(Cl)nc1,x,x,1%,x
O=C1C2C3C=CC(C3)C2C(=O)N1c1ccc(-c2nc3ccccc3o2)cc1 (stereo unspecified),29*,110,-9%,3%
Cc1cccc(NC(=S)NNC(=O)c2sccc2C)c1,25*,107,3%,-8%
Cc1ccc2nc(CSc3nc(C)cc(C)c3C#N)[nH]c2c1,46*,72,-27%,-28%
O=C(NCc1nc(-c2ccccc2)no1)c1ccc(Br)o1,-1,-17,u,-103%
Clc1ccc(/C=C/c2ncc[nH]2)c(Cl)c1,46*,65*,-7%,-79%
COc1ccc(CC(=O)Nc2ccc(-c3nc4cc(C)ccc4o3)c(O)c2)cc1OC,33*,70,7%,u
CCc1ccc(CNC(=O)c2ccc(OC3CCN(C(=O)COC)CC3)cc2)nc1,21,14,-2%,-1%
CNc1nc(-c2ccc3c(c2)CCN3C(=O)c2ccccc2F)c(C)s1,18*,61*,-3%,0%
COc1c(C(=O)NNC(=O)c2ccccc2Cl)csc1Br,49*,76*,0%,-1%
CO/N=C/CC(=O)c1ccc([N+](=O)[O-])c(CS(=O)(=O)c2ccc(Cl)cc2)c1,2,2,1%,u
CCCN(CC(=O)Nc1ccccc1C)C(=O)C1CC(=O)N(Cc2ccccc2)C1 (stereo unspecified),x,x,0%,x
COc1ccc(NC(=S)Nc2cccc(C)n2)cc1,19*,62,0%,0%
CN(Cc1nccs1)C(=O)C1CCC(=O)N(CCc2cccc(F)c2)C1 (stereo unspecified),2,31,-1%,8%
CC(C)(C)c1ccc(-c2cn(-c3ccc(Br)cc3)c3[n+]2CCCS3)cc1,-2,6,0%,x
CCOC(=O)C1CCN(C(=O)Cn2ncc3c([nH]c4ccccc43)c2=O)CC1,-1,6,x,-1%
CCN(CCn1cccn1)C(=O)C1CCC(=O)N(CCc2cccc(F)c2)C1 (stereo unspecified),4,13,-1%,11%
SMILES,CHX counter,Shiga toxin inh,SARS PLP yeast,NS1 inh
O=C1CN(C(=O)COC(=O)CCCOc2ccccc2)c2ccccc2N1,-2,-3,1%,-18%
Cc1ccc(-c2cc(C(=O)N3CCCC3)c3ccccc3n2)s1,20*,52*,-5%,-35%
O=C(CC(=O)Nc1ccccc1F)Nc1ccccc1F,7,7,0%,-3%
Cc1ccc(C2Nc3ccccc3-c3nc4ccccc4n32)o1 (stereo unspecified),54*,67*,-35%,-93%
Cc1nnc(NC(=O)c2nc(S(=O)(=O)Cc3ccccc3)ncc2Cl)s1,63*,86*,4%,-8%
CCCOc1ccc(/C=N/Nc2ccc(C(=O)O)cc2)c(OCCC)c1,38*,121*,2%,x
c1cncc(-c2nc(-c3ccco3)cs2)c1,27*,79*,-9%,-34%
CN(C)C(CNC(=O)C1CCN(C(=O)/C=C/c2ccccc2)CC1)c1ccccc1 (stereo unspecified),38*,59*,3%,2%
CCCCOC(=O)Nc1ccc(N2CCOCC2)cc1,29*,80*,12%,5%
CCOC(=O)CNC(=O)C1CCN(S(=O)(=O)c2ccc(-c3nn[nH]n3)cc2)CC1,7,-5,1%,11%
CC1(C)OC(=O)C(=NNc2ccc(C(=O)O)cc2)C(=O)O1,15,17,1%,6%
CCOc1ccccc1NC(=O)C(c1ccccc1)N1CCN(C(=O)c2ccco2)CC1 (stereo unspecified),x,x,5%,x
COc1ccc(N/C(C)=C/C(=S)Nc2ccccc2)cc1,32*,43*,-17%,8%
Cc1cc(=O)[nH]c(SCCOc2ccc3c(c2)CCC3)n1,14,8,x,0%
CN1C(=O)N(C)C2(C)CC1(C)N(C)C(=O)N2C,-2,16,0%,2%
O=C(CP(=O)(c1ccccc1)c1ccccc1)Nn1cnnc1,49*,99*,-12%,-9%
CC1CN(C(=O)CCNC(=O)c2ccccc2Cl)CC(C)O1 (stereo unspecified),0,-6,1%,12%
COc1ccccc1CNC(=O)COC(=O)c1cccc(-n2cnnn2)c1,x,x,7%,x
CN(CC(=O)Nc1cccc(F)c1)C(=O)CSc1ccccc1F,1,1,-7%,2%
COc1ccc(NC(=O)c2ccc(-c3ccc([N+](=O)[O-])cc3)o2)cc1OC,-3,9,-23%,4%
COc1ccc(C(=O)COC(=O)c2cccs2)cc1,x,x,1%,x
CCOC(=O)C(=O)NNc1ccc(F)cc1,16,14,-2%,-45%
Cc1ccc(S(=O)(=O)N(CCCO)CC(O)CON=C2c3ccccc3-c3ccccc32)cc1 (stereo unspecified),-1,-11,-31%,9%
O=C(Nc1ccccc1F)N1CCc2ccccc2C1,57*,84*,0%,-32%
CC(C)(C)NC(=O)CSc1nccn1Cc1ccccc1,-4,-7,2%,-1%
SMILES,CHX counter,Shiga toxin inh,SARS PLP yeast,NS1 inh
O=[N+]([O-])c1cc2c(c(CSc3ncccn3)c1)OCOC2,21*,60,0%,x
CN1CCN(c2cccc3c2C(=O)c2ccccc2C3=O)CC1,36*,47*,-18%,5%
Clc1nccnc1N/N=C/c1ccc(Br)cc1,40*,40*,-5%,-18%
COc1cnn(-c2cccc(C)c2)c(=O)c1Cl,19*,15,4%,10%
COc1ccc(S(=O)(=O)n2nc(OC(=O)c3ccc(C)cc3)cc2N)cc1,27*,56,5%,-11%
COc1ccc(C(=O)c2sc(Nc3ccccc3F)nc2N)cc1,41*,86*,-5%,-35%
Cc1ccc(NC(=O)c2ccc3c(c2)OCCO3)cc1,0,72,-9%,-61%
NC(=NCCc1c[nH]c2ccccc12)NC(=O)c1ccc(F)cc1,10,42,-2%,1%
O=C(CSc1nc2ccccc2s1)CSc1nc2ccccc2s1,-1,-19,-6%,16%
CC(=O)Nc1ccc(S(=O)(=O)N(C)CC(=O)OCC(=O)NNC(=O)c2ccccc2F)cc1,x,x,-3%,x
Cc1ccc(CNc2nc(C)c(C(=O)N(C)C)s2)cc1,28*,65*,8%,12%
S=c1[nH]nc(-c2ccccc2Cl)n1/N=C/C=C/c1ccco1,-3,2,1%,u
Cc1ccc2oc(-c3cc(NC(=O)c4ncn[nH]4)ccc3O)nc2c1,9,79,-2%,x
